Laboratory results from PubChem BioAssay (NCI).
“And” between values parts separate entries of the source, which are not always exact repeats. Identical values can stand only once. This is part of a sample that, as a whole, favours compounds with a hit. Of some 83,000 tested, about 20% had one in any assay.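 How to read the values: 0–100, growth inhibition (40 = 60% inhibited); 0, no net growth; -100 to 0, cell death (-40 = 40% of starting cells died; -100 = all dead).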 The source made the active and inactive calls. The calls were made as follows: active = growth percent below 10; inactive = the rest.

How the values were obtained:
Test in all cases: NCI-60 one-dose screen, 48 h (100 = growth as untreated, 0 = no growth, -100 = all killed)
NCI-H226 lung = details: 10 µM
NCI-H322M lung = details: 10 µM
HOP-62 NSCLC = details: 10 µM
NCI-H460 lung = details: 10 µM
A549/ATCC NSCLC = details: 10 µM
786-0 renal = details: 10 µM
DU-145 prostate = details: 10 µM
SF-268 CNS = details: 10 µM
SF-295 CNS = details: 10 µM
SF-539 CNS = details: 10 µM
HCT-15 colon = details: 10 µM
HT29 colon = details: 10 µM
SNB-75 CNS = details: 10 µM
SNB-19 CNS = details: 10 µM
U251 CNS = details: 10 µM
PC-3 prostate = details: 10 µM
EKVX NSCLC = details: 10 µM
UO-31 renal = details: 10 µM
ACHN renal = details: 10 µM
HL-60(TB) leukemia = details: 10 µM unless noted

Question: For O=C(CCCc1ccc(N(CCCl)CCCl)cc1)OCc1ccccc1, which growth (NCI-H226 lung) is on record?
Answer: The growth was 90.3% (inactive).

Question: What about the growth (NCI-H322M lung) of the same compound?
Answer: Its growth is 103% (inactive).

Question: What about the growth (HOP-62 NSCLC) of the same compound?
Answer: The growth was 84.2% (inactive).

Question: And the growth (NCI-H460 lung)?
Answer: Its growth is 53.1% (inactive).

Question: And the growth (A549/ATCC NSCLC)?
Answer: The growth was 78.9% (inactive).

Question: What about the growth (786-0 renal) of the same compound?
Answer: Its growth is 99% (inactive).

Question: And the growth (DU-145 prostate)?
Answer: The growth was 96.7% (inactive).

Question: And the growth (SF-268 CNS)?
Answer: The growth was 80.4% (inactive).

Question: What about the growth (SF-295 CNS) of the same compound?
Answer: Its growth is 87.7% (inactive).

Question: And the growth (SF-539 CNS)?
Answer: The growth was 85.2% (inactive).

Question: What about the growth (HCT-15 colon) of the same compound?
Answer: Its growth is 88.6% (inactive).

Question: And the growth (HT29 colon)?
Answer: The growth was 95.8% (inactive).

Question: What about the growth (SNB-75 CNS) of the same compound?
Answer: Its growth is 84.9% (inactive).

Question: And the growth (SNB-19 CNS)?
Answer: The growth was 95.9% (inactive).

Question: And the growth (U251 CNS)?
Answer: Its growth is 89.2% (inactive).

Question: What about the growth (PC-3 prostate) of the same compound?
Answer: The growth was 83.2% (inactive).

Question: And the growth (EKVX NSCLC)?
Answer: Its growth is 101% (inactive).

Question: What about the growth (UO-31 renal) of the same compound?
Answer: The growth was 83.6% (inactive).

Question: And the growth (ACHN renal)?
Answer: Its growth is 50.6% (inactive).

Question: What about the growth (HL-60(TB) leukemia) of the same compound?
Answer: Its growth is 68.7% (inactive).

Question: How did the growth (NCI-H226 lung) turn out when C/C=C/CC(C)C(O)[C@H](NC(=O)[C@@H]1CCCN1C(=O)C(C)(C)NC(=O)CCCCCCCCC)C(=O)N[C@@](C)(CC)C(=O)N[C@@H](CCC(N)=O)C(=O)N[C@H](CCC(N)=O)C(=O)NC(C)(C)C(=O)N[C@@](C)(CC)C(=O)N[C@@H](CCC(N)=O)C(=O)N[C@H](CC(C)C)C(=O)N[C@H](CO)CC(C)C (stereo not given in full) was run?
Answer: The growth was 99.5% (inactive) and -21.5% (active).

Question: What about the growth (NCI-H322M lung) of the same compound?
Answer: The growth was 105% (inactive) and -23.7% (active).

Question: And the growth (HOP-62 NSCLC)?
Answer: Its growth is 104% (inactive) and -67.3% (active).

Question: What about the growth (NCI-H460 lung) of the same compound?
Answer: Its growth is 106% (inactive) and -77.3% (active).

Question: And the growth (A549/ATCC NSCLC)?
Answer: The growth was 103% (inactive) and 26.2% (inactive).

Question: What about the growth (786-0 renal) of the same compound?
Answer: Its growth is 108% (inactive) and -81.9% (active).

Question: What about the growth (DU-145 prostate) of the same compound?
Answer: The growth was 103% (inactive) and -72.3% (active).

Question: And the growth (SF-268 CNS)?
Answer: Its growth is 104% (inactive) and -52.9% (active).

Question: What about the growth (SF-295 CNS) of the same compound?
Answer: Its growth is 104% (inactive) and -83.9% (active).

Question: And the growth (SF-539 CNS)?
Answer: The growth was 100% (inactive) and -100% (active).

Question: And the growth (HCT-15 colon)?
Answer: Its growth is 101% (inactive) and 20.9% (inactive).

Question: And the growth (HT29 colon)?
Answer: Its growth is 116% (inactive) and 29.2% (inactive).

Question: And the growth (SNB-75 CNS)?
Answer: The growth was 96.1% (inactive) and -85.9% (active).

Question: What about the growth (SNB-19 CNS) of the same compound?
Answer: The growth was 101% (inactive) and -98% (active).

Question: And the growth (U251 CNS)?
Answer: Its growth is 107% (inactive) and -75.1% (active).

Question: What about the growth (PC-3 prostate) of the same compound?
Answer: Its growth is 97.3% (inactive) and -48.8% (active).

Question: And the growth (EKVX NSCLC)?
Answer: Its growth is 106% (inactive) and -68.1% (active).

Question: And the growth (UO-31 renal)?
Answer: Its growth is 85.2% (inactive) and -84.9% (active).

Question: And the growth (ACHN renal)?
Answer: The growth was 103% (inactive) and -7.13% (active).

Question: What about the growth (HL-60(TB) leukemia) of the same compound?
Answer: Its growth is 100% (inactive) and -46.1% (active).

Question: With O=C(N/N=C\c1ccc(F)cc1)c1ccc2nc(-c3ccc(Br)cc3)[nH]c2c1 as the compound, how does the growth (HL-60(TB) leukemia) read?
Answer: The growth was 78.8% (inactive).

Question: Which growth (HL-60(TB) leukemia) does the source give for C/C(=C(/c1ccc(O)cc1)c1ccc(OCCN(C)C)cc1)c1ccc(Cl)cc1 here?
Answer: The growth was 21.8% (inactive).

Question: Which growth (NCI-H226 lung) does the source give for COc1cc(OC)c(S(=O)(=O)N(CCCl)CCCl)cc1C(=O)/C=C/c1ccc(Cl)cc1 here?
Answer: Its growth is 78.9% (inactive).

Question: And the growth (NCI-H322M lung)?
Answer: The growth was 71.9% (inactive).

Question: What about the growth (HOP-62 NSCLC) of the same compound?
Answer: The growth was 91.7% (inactive).

Question: What about the growth (NCI-H460 lung) of the same compound?
Answer: The growth was 77.7% (inactive).

Question: And the growth (A549/ATCC NSCLC)?
Answer: Its growth is 71.5% (inactive).

Question: What about the growth (786-0 renal) of the same compound?
Answer: The growth was 64.4% (inactive).

Question: And the growth (DU-145 prostate)?
Answer: Its growth is 68.8% (inactive).

Question: And the growth (SF-268 CNS)?
Answer: The growth was 73.2% (inactive).

Question: What about the growth (SF-295 CNS) of the same compound?
Answer: The growth was 88.7% (inactive).

Question: What about the growth (SF-539 CNS) of the same compound?
Answer: The growth was 51.3% (inactive).

Question: What about the growth (HCT-15 colon) of the same compound?
Answer: Its growth is 31.6% (inactive).

Question: What about the growth (HT29 colon) of the same compound?
Answer: Its growth is 79.5% (inactive).

Question: What about the growth (SNB-75 CNS) of the same compound?
Answer: The growth was 37.8% (inactive).

Question: What about the growth (SNB-19 CNS) of the same compound?
Answer: The growth was 65.2% (inactive).

Question: What about the growth (U251 CNS) of the same compound?
Answer: Its growth is 55.1% (inactive).

Question: And the growth (PC-3 prostate)?
Answer: The growth was 70.3% (inactive).

Question: What about the growth (EKVX NSCLC) of the same compound?
Answer: Its growth is 85.5% (inactive).

Question: What about the growth (UO-31 renal) of the same compound?
Answer: The growth was 66.9% (inactive).

Question: What about the growth (ACHN renal) of the same compound?
Answer: The growth was 65.3% (inactive).

Question: What about the growth (HL-60(TB) leukemia) of the same compound?
Answer: The growth was 49.4% (inactive).

Question: With CC1(C)CC[C@]2(C(=O)O)CC[C@]3(C)C(=CCC4[C@@]5(C)C[C@@H](O)[C@@H]6OC(c7cccc([N+](=O)[O-])c7)OC[C@@]6(C)C5CC[C@]43C)C2C1 (stereo not given in full) as the compound, how does the growth (HL-60(TB) leukemia) read?
Answer: Its growth is 42.5% (inactive).

Question: With CCN1C(=S)N(c2ccccc2)C2NC(=O)N(/N=C/C=C/c3ccccc3OC)C21 (stereo not given) as the compound, how does the growth (HL-60(TB) leukemia) read?
Answer: Its growth is 64.2% (inactive).

Question: O=C1CC2(CCOCC2)Oc2ncccc21 was tested. Which growth (HL-60(TB) leukemia) did it give?
Answer: The growth was 13.3% (inactive).

Question: Cn1cc(-c2nn3cc(-c4ccncc4)nc3s2)c2cc(F)ccc21 was tested. Which growth (HL-60(TB) leukemia) did it give?
Answer: The growth was -1.16% (active).

Question: Which growth (HL-60(TB) leukemia) does the source give for Cc1csc(/N=C(N)/N=C(\N)c2cccc(C#N)c2)n1 here?
Answer: The growth was 70.8% (inactive).

Question: With CNC(=O)c1cc(Oc2ccc3nc(NC(=O)c4cc(C)cc(C)c4)sc3c2)ccn1 as the compound, how does the growth (HL-60(TB) leukemia) read?
Answer: Its growth is 70.4% (inactive).

Question: CCNC(=O)N1CCc2cc(OC)c(OCCc3ccc(OC)cc3)cc2C1c1ccc(Cl)cc1C (stereo not given) was tested. Which growth (HL-60(TB) leukemia) did it give?
Answer: Its growth is 12.2% (inactive).

Question: CN1CCN(Cc2ccc(NC(=O)c3cncc(C#Cc4cnc5ccc(OCC6COC6)nn45)c3)cc2C(F)(F)F)CC1 was tested. Which growth (HL-60(TB) leukemia) did it give?
Answer: Its growth is -42.8% (active).

Question: For Cn1ccnc1C(=O)/C=C/c1ccc(CNC(=O)c2ccc(Cl)cc2)cc1, which growth (HL-60(TB) leukemia) is on record?
Answer: Its growth is -25.5% (active).

Question: With CCOC(=O)c1c(N)c(C#N)cn1-c1cc(OC)c(OC)c(OC)c1 as the compound, how does the growth (HL-60(TB) leukemia) read?
Answer: The growth was 96.1% (inactive).

Question: How did the growth (HL-60(TB) leukemia) turn out when CCOC(=O)c1c(Nc2ccccc2)nn2c(N)c(C#N)c(-c3ccc(OC)cc3)nc12 was run?
Answer: The growth was 112% (inactive).

Question: Which growth (HL-60(TB) leukemia) does the source give for CN(C)S(=O)(=O)c1ccc(-c2nc(C(Cl)Cl)nc3cc(-c4ccccc4)nn23)cc1 here?
Answer: Its growth is 71.1% (inactive).

Question: For CCOC(=O)c1sc(N)c(C(=O)OCC)c1C, which growth (HL-60(TB) leukemia) is on record?
Answer: Its growth is 38.5% (inactive).

Question: With Cc1[nH]c(C(=O)Nc2ccccc2OCc2cccc(C(=O)NC3CCCNC3)c2)c(Cl)c1Cl (stereo not given) as the compound, how does the growth (HL-60(TB) leukemia) read?
Answer: The growth was -53.9% (active).

Question: How did the growth (HL-60(TB) leukemia) turn out when CCCCCc1ccc(S(=O)(=O)N(C(C)=O)c2cccc(-c3csc(N(CCN4CCN(C)CC4)C(C)=O)n3)c2)cc1 was run?
Answer: Its growth is -52.8% (active).

Question: For N=c1c2cc(-c3ccccc3)oc2ncn1/N=C/c1ccc(Br)cc1, which growth (HL-60(TB) leukemia) is on record?
Answer: Its growth is 109% (inactive).

Question: With Cc1[nH]nc2ccc(-c3nc4cnc(N5CCN(C)CC5)cn4c3Nc3ccc(F)cc3Br)cc12 as the compound, how does the growth (HL-60(TB) leukemia) read?
Answer: Its growth is -29.6% (active).

Question: For CCOC(=O)c1c(N)c(C#N)cn1Cc1ccc(Cl)cc1Cl, which growth (HL-60(TB) leukemia) is on record?
Answer: Its growth is 60.6% (inactive).

Question: How did the growth (HL-60(TB) leukemia) turn out when N#Cc1c(-c2cccs2)cc(-c2cnccn2)nc1SCC(=O)N/N=C/c1ccccc1 was run?
Answer: The growth was 110% (inactive).

Question: O=C(COc1ccc(/C=C2\SC(=O)NC2=O)cc1)Nc1ccc(C(=O)/C=C/c2cc3ccccc3nc2Cl)cc1 was tested. Which growth (HL-60(TB) leukemia) did it give?
Answer: The growth was 79.6% (inactive).

Question: With O=C1/C(=C/C=C/c2ccco2)SC(=S)N1Cc1ccccc1 as the compound, how does the growth (HL-60(TB) leukemia) read?
Answer: Its growth is 96.9% (inactive).

Question: How did the growth (HL-60(TB) leukemia) turn out when CCN(CC)CCOc1ccc(C(=C(C)c2ccc(OC)cc2)c2ccc(OCCN(CC)CC)cc2)cc1 was run?
Answer: The growth was -42.9% (active).

Question: For COc1ccc(C2C(C#N)=C(/N=C/c3ccc(Cl)cc3)Oc3c2sc2c(C)cccc32)cc1 (stereo not given), which growth (HL-60(TB) leukemia) is on record?
Answer: The growth was 4.04% (active).
